In PubChem BioAssay:
Calls of active or inactive are those of the source. Unless noted, no rule for the calls is given here.

Assays:
[1] = RCMB18 cell growth, single agent and combined, cisplatin and BGB IC40 combos (AID 1671462); conditions: RCMB18 medulloblastoma cells, stronger effect = higher value;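 also: cells exposed to compound for four days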
[2] = CRL1545 cell growth, single agent and combined, cisplatin and BGB IC20 combos (AID 1671464; in the data active = inhibition above about 80%;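 also: cells exposed to compound for 96 hours before readout; 0% = vehicle DMSO and 100% = high DMSO killing control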); conditions: CRL1545 osteosarcoma cells, stronger effect = higher value
[3] = compounds altering circadian rhythm period length – cell-based, LOPAC library, luminescence reporter (AID 2774); conditions: circadian reporter cells, at 7 µM, actives lie on both sides;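 also: values are relative to mean of DMSO wells on each plate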
[4] = test system: Hepatitis C virus NS3 helicase; experiment: blockers of NS3h binding to ssDNA – biochemical, fluorescence polarization, LOPAC1280 library, primary screen (AID 687035; in the data active = inhibition above about 37%); conditions: Purified HCV NS3 helicase, Cy5-dT15 ssDNA binding fluorescence polarization; stronger effect = higher value; concentration not given here
[5] = compounds altering Cy5-DNA-NS3h complex signal – biochemical, LOPAC1280, artefact control for HCV NS3 helicase inhibitor project (AID 687037); conditions: Cy5-DNA-NS3h complex fluorescence interference counterscreen
[6] = compounds altering viability of human ES cells (AID 493140); conditions: human embryonic stem cell survival screen; stronger effect = higher value;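 also: cells exposed to compounds for four days before counting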
[7] = P. berghei load reduction in hepatocytes – cell-based, HepG2, luciferase luminescence, HepG2 viability, primary screen (AID 624349; in the data active = parasite load remaining mostly below about 12%, no sharp cut-off; inactive = mostly above about 10%;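 also: 100% = mean of DMSO negative control wells on the same plate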); conditions: P. berghei liver stage in HepG2, luciferase luminescence, concentration not given here; parasite load remaining: stronger effect = lower value; viability: measured here: HepG2 viability without parasites
[8] = test system: Neuropilin-2 / VEGF-C interaction (human); experiment: small molecules blocking Neuropilin-2/VEGF-C interaction – biochemical, microplate binding format, z-score (AID 743281); conditions: microplate NRP2/VEGF-C binding assay; stronger effect = lower value
[9] = liver-stage malaria parasite load reduction – cell-based, known kinase inhibitor set, luminescence, hepatoma host viability (AID 624392); conditions: Plasmodium liver stage in hepatoma cells, luciferase luminescence, concentration not given here; liver cell % of control: measured here: host liver cell viability; parasite % of control: stronger effect = lower value;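 also: infected cells incubated roughly two days before readout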

## COc1cc(C2c3cc4c(cc3C(O)C3COC(=O)C23)OCO4)cc(OC)c1OC (stereo not given)
[1]; measured here: BGB IC40 combination, at 0.05 µM
  inhibition: 11.1%
[1]; measured here: combination with cisplatin, at 0.5 µM
  inhibition: 20.9%
[1]; single agent, at 5 µM
  inhibition: 18.7%
[2]; at 0.5 µM
  inhibition: 74.4% (inactive)
[2]; measured here: with BGB IC20 combination, at 0.5 µM
  inhibition: 70.7%
[2]; measured here: with cisplatin IC20 combination, at 0.5 µM
  inhibition: 76.3%
[2]; single agent, at 0.05 µM
  inhibition: 49.3%
[2]; single agent, at 5 µM
  inhibition: 85.7%

## Oc1ccc2c3c1O[C@H]1[C@@H](O)CC[C@@]4(O)C(C2)N(CC2CCC2)CCC314 (stereo not given in full)
[3]
  period change: -0.2 h (inactive)

## COc1cc(CC(C)N)c(OC)cc1I (stereo not given)
[4]
  inhibition: -3% (inactive)
[5]
  fluorescence ratio (interference): 1 (inactive)

## CCCn1c(C)c(C(=O)c2ccc3ccccc3c2)c2ccccc21
[4]
  inhibition: -4% (inactive)
[5]
  fluorescence ratio (interference): 1 (inactive)

## NC(N)=NOCC[C@@H](N)C(=O)O
[6]
  survival: 14.8 (inactive)
[7]
  parasite load remaining: 70.5% (inactive)
  viability: 75.6%

## CCCCCCCCCCCCC/C=C/[C@@H](O)[C@@H](N)COP(=O)([O-])OCC[N+](C)(C)C
[6]
  survival: 95.8 (inactive)

## CC[C@@H]1/C=C\C=C\C[C@H](C)[C@@H](O)[C@@H](C)C(=O)[C@H](C)[C@@H](O)[C@H](C)C(=O)[C@H](C)[C@@H](O)[C@H](C)/C=C/C(=O)O[C@H]2[C@@H](C)[C@@H](CC1)O[C@@]1(CC[C@@H](C)[C@@H](C[C@H](C)O)O1)[C@@H]2C
[8]
  outcome: inactive

## O=P(O)(O)Cc1ccccc1
[6]
  survival: 126 (inactive)

## O=c1cccc2n1CC1CNC[C@@H]2C1
[6]
  survival: 9 (inactive)
[7]
  parasite load remaining: 70.3% (inactive)
  viability: 77.8%

## CC1(C)C(C=C(Br)Br)C1C(=O)OC(C#N)c1cccc(Oc2ccccc2)c1 (stereo not given)
[6]
  survival: 82.3 (inactive)

## C#CC1(O)CC[C@H]2[C@@H]3CCC4=CCCC[C@@H]4[C@H]3CC[C@@]21C (stereo not given in full)
[6]
  survival: 37.7 (inactive)

## O=C1Nc2ccc3ncsc3c2/C1=C/c1cnc[nH]1
[7]
  parasite load remaining: 86.4% (inactive)
  viability: 77.5%

## CN[C@@H]1CC2(C)OC([C@@H]1OC)n1c3ccccc3c3c4c(c5c6ccccc6n2c5c31)C(=O)NC4 (stereo not given in full)
[6]
  survival: 0.333 (inactive)

## C=CCN1CC[C@]23c4c5ccc(O)c4O[C@@H]2/C(=N\N=C2\CC[C@@]4(O)C6Cc7ccc(O)c8c7[C@@]4(CCN6CC=C)[C@@H]2O8)CC[C@@]3(O)C1C5
[4]
  inhibition: -6% (inactive)
[5]
  fluorescence ratio (interference): 0.9 (inactive)

## O=C1NC(=O)C(=Cc2ccc(-c3ccc(Cl)cc3)o2)C(=O)N1
[9]
  liver cell % of control: 87%
  parasite % of control: 167% (inactive)

## CC1O[C@@H](O[C@@H]2C=C3CCC4C(CC[C@]5(C)[C@@H](c6ccc(=O)oc6)CC[C@]45O)[C@@]3(C)CC2)C(O)[C@@H](O)[C@H]1O (stereo not given in full)
[6]
  survival: 2.83 (inactive)

## CC(=O)OC(C)C(C)C(=O)OC[C@]12C(C)[C@H]3O[C@@H]1C[C@]1(C)C(=CCC4[C@@]5(C)CCC(OC6O[C@H](C(=O)O)[C@H](O[C@H]7O[C@@H](CO)[C@@H](O)[C@@H](O)[C@@H]7O)[C@H](O)[C@H]6O[C@@H]6OO[C@@H](O)[C@H](O)[C@@H]6O)[C@](C)(CO)C5CC[C@]41C)[C@@H]2CC3(C)C (stereo not given in full)
[6]
  survival: 2.17 (inactive)

## CN1C2CCC1CC(O)C2 (stereo not given)
[6]
  survival: 7.58 (inactive)
[7]
  parasite load remaining: 64% (inactive)
  viability: 69.9%

## CN(C(Cc1ccc(OOSOc2cccc3cnccc23)cc1)C(=O)N1CCN(c2ccccc2)CC1)S(=O)(=O)c1cccc2cnccc12 (stereo not given)
[7]
  parasite load remaining: 43.1% (inactive)
  viability: 153%

## COC1=C[C@H]2C3=C([C@H]2C1=O)[C@@H](NC(C)=O)CCc1cc(OC)c(OC)c(OC)c13
[6]
  survival: 13.2 (inactive)
[7]
  parasite load remaining: 78.4% (inactive)
  viability: 74.3%

## C=CCN1CC[C@]23c4c5ccc(O)c4O[C@H]2/C(=N\NC(=O)c2ccccc2)CC[C@@]3(O)[C@H]1C5
[4]
  inhibition: -6% (inactive)
[5]
  fluorescence ratio (interference): 0.9 (inactive)

## O=C1NC(=O)C(=Cc2ccc(-c3ccc(S(=O)(=O)N4CCOCC4)cc3)o2)C(=O)N1
[9]
  liver cell % of control: 98.4%
  parasite % of control: 98.3% (inactive)

## N#CC(C#N)=Cc1cc(O)c(O)c([N+](=O)[O-])c1
[6]
  survival: 100 (inactive)

## CN1C2CC(=O)CC1C(O)C2 (stereo not given)
[6]
  survival: 4.08 (inactive)

## O=C1NC(=O)C(=Cc2ccc(-c3ccc(F)cc3O)o2)C(=O)N1
[9]
  liver cell % of control: 100%
  parasite % of control: 87.6% (inactive)

## CN1C2CCC1CC(OC1c3ccccc3CCc3ccccc31)C2 (stereo not given)
[6]
  survival: 0.75 (inactive)

## CC[C@H]1CN2CCc3cc(OC)c(OC)cc3[C@@H]2C[C@@H]1C[C@H]1NCCc2cc(O)c(OC)cc21
[6]
  survival: 0.333 (inactive)
[7]
  parasite load remaining: 8.07% (inactive)
  viability: 49.7%

## C[C@H]1O[C@@H](OC2CC[C@]3(C=O)[C@H]4CC[C@]5(C)[C@@H](C6=CC(=O)OC6)CC[C@@]5(O)[C@@H]4CC[C@]3(O)C2)C[C@H](O)[C@@H]1O (stereo not given in full)
[6]
  survival: 1.42 (inactive)

## N/C(=N\[N+](=O)[O-])N/N=C\c1ccc(-c2cccc([N+](=O)[O-])c2)o1
[7]
  parasite load remaining: 33.3% (inactive)
  viability: 91.9%

## CC(C)C1C(=O)N2CCCC2C2(O)OC(NC(=O)C3CC4c5cccc6[nH]cc(c56)CC4N(C)C3)(C(C)C)C(=O)N12 (stereo not given)
[6]
  survival: 8 (inactive)

## NS(=O)(=O)c1ccc(-c2ccc(C=C3C(=O)NC(=S)NC3=O)o2)cc1
[9]
  liver cell % of control: 102%
  parasite % of control: 96.9% (inactive)

## CC1CC[C@]2(NC1)O[C@H]1C[C@H]3[C@@H]4CC[C@H]5C[C@@H](O)CC[C@]5(C)[C@H]4CC[C@]3(C)[C@H]1[C@@H]2C (stereo not given in full)
[6]
  survival: 5.67 (inactive)
[7]
  parasite load remaining: 77.7% (inactive)
  viability: 73.9%

## O=C1NC(=O)C(=Cc2ccc(-c3ccc([N+](=O)[O-])cc3)o2)C(=O)N1
[9]
  liver cell % of control: 98%
  parasite % of control: 117% (inactive)

## C[C@@H](N)[C@H](O)c1ccccc1
[6]
  survival: 4.42 (inactive)
[7]
  parasite load remaining: 62.7% (inactive)
  viability: 76%

## O=S(=O)(c1c(O)c(Cl)cc(Cl)c1Cl)c1c(O)c(Cl)cc(Cl)c1Cl
[7]
  parasite load remaining: 27.4% (inactive)
  viability: 70.9%

## CCC[C@@H]1C[C@@H](C(=O)N[C@H]([C@@H](C)O)[C@H]2O[C@H](SC)[C@H](O)[C@@H](O)C2O)N(C)C1 (stereo not given in full)
[6]
  survival: 18.3 (inactive)

## [Cl-].[Cl][Pt].[NH2-].[NH2-].c1ccncc1
[4]
  inhibition: -3% (inactive)
[5]
  fluorescence ratio (interference): 0.9 (inactive)

## CCN1C[C@]2(C)CC[C@H](OC)[C@]34C2[C@H](OC(C)=O)C2(OCO[C@@]25CC(OC)C2C[C@]3(O)C5[C@H]2OC)[C@@H]14 (stereo not given in full)
[6]
  survival: 5 (inactive)

## COc1ccc(C(=O)OC2C[C@H]3CC[C@@H](C2)N3C)cc1OC (stereo not given in full)
[6]
  survival: 13.3 (inactive)
[7]
  parasite load remaining: 68.2% (inactive)
  viability: 77.3%

## CCN(CC)C(=O)N[C@H]1C[C@@H]2c3cccc4[nH]cc(c34)C[C@H]2N(C)C1
[6]
  survival: 6 (inactive)

## CNS(=O)(=O)c1ccc(-c2ccc(C=C3C(=O)NC(=O)NC3=O)o2)cc1
[9]
  liver cell % of control: 99.7%
  parasite % of control: 111% (inactive)

## C=C[C@@H]1CN2CCC1C[C@@H]2[C@H](O)c1ccnc2ccccc12 (stereo not given in full)
[6]
  survival: 3.33 (inactive)
[7]
  parasite load remaining: 71% (inactive)
  viability: 77.6%

## NS(=O)(=O)c1ccc(-c2ccc(C=C3C(=O)NC(=O)NC3=O)o2)cc1
[9]
  liver cell % of control: 104%
  parasite % of control: 97.7% (inactive)

## CC1CCC2(NC1)O[C@H]1C[C@H]3[C@@H]4CC=C5C[C@@H](O)CC[C@]5(C)[C@H]4CC[C@]3(C)[C@H]1[C@@H]2C (stereo not given in full)
[6]
  survival: 4.83 (inactive)
